Records with an inconclusive call do not appear. Entries that show only a call come without a potency. Calls of active or inactive are those of the source. Calls come from the whole dose curve; as a rule, active = well fitted inhibition curve with a large enough effect; inconclusive = small, poorly fitted or top-dose-only effect; inactive = no such curve, though single readings can be large or run the other way.
target: Retinaldehyde dehydrogenase 3 (Homo sapiens) (UniProt P47895); assay: qHTS for Inhibitors of the Aldehyde Dehydrogenase Family (ALDH1A3) Primary screen (AID 2061315); conditions: ALDH inhibition qHTS; series mostly up to 56 µM

Row | Compound | Potency
1 | CCCCN(C)C(=O)Cn1nc(-c2ccccc2C)ccc1=O | inactive
2 | COc1cccc(OC)c1C1=Nn2c(nnc2-c2ccccc2O)SC1 | inactive
3 | N=c1c2c(ccn1Cc1ccccc1)Oc1ccc3ccccc3c1C2c1ccccc1 (stereo not given) | inactive
4 | COc1cccc(NC(=S)N2CCN(c3ccccc3C(F)(F)F)CC2)n1 | inactive
5 | CCNC(=O)c1ccc(-c2ccc3ncnc(NCC4CCCO4)c3c2)o1 (stereo not given) | inactive
6 | COc1ccc(C[C@H](N)C(=O)N[C@@H]2[C@H](O)[C@H](n3cnc4c(N(C)C)ncnc43)O[C@@H]2CO)cc1 | inactive
7 | C=C1[C@@H](C)[C@H]2[C@H](Cc3c[nH]c4ccccc34)NC(=O)[C@]23C(=O)/C=C/C(=O)[C@H](O)/C(C)=C\[C@@H](C)C/C=C/[C@H]3[C@@H]1O | inactive
8 | CCN(CC)CCCCn1c(-c2ccccc2)nc2c(NCCOC)nc(C)nc21 | inactive
9 | Cc1ccc(NS(=O)(=O)c2cc3c(cc2F)NC(=O)CC3)cc1C | inactive
10 | CC(C)C[C@H](C(=O)O)c1cc(-c2ccc(C(F)(F)F)cc2)cc(-c2ccc(C(F)(F)F)cc2)c1 | inactive
11 | O=C(Nc1nc(-c2ccccc2)cs1)c1ccncc1NS(=O)(=O)c1ccc2c(c1)CCC2 | inactive
12 | O=C(Nc1ccc(-c2cn[nH]c2)cc1)Nc1nnc(-c2ccncc2)s1 | inactive
13 | COc1cccc(C2c3c(ncn(-c4ccccc4Br)c3=N)Oc3ccc4ccccc4c32)c1 (stereo not given) | inactive
14 | Cc1ccc(NC(=O)Nc2nnc(-c3ccncc3)s2)cc1C | inactive
15 | O=C(NCc1ccc(F)cc1)n1cc(P(=S)(c2ccccc2)c2ccccc2)c2ccccc21 | inactive
16 | CC(C)(C)N=Cc1c(-c2ccccc2)no[n+]1[O-] | inactive
17 | CC1OC2OC3C(OCC(O)C3O)OC(=O)C34CCC(C)(C)CC3C3=CCC5C6(C)CC(O)C(OC7OC(CO)C(O)C(O)C7OC7OCC(OC(=O)CC(C)(O)CC(=O)OC1C(OC1OCC(O)C(O)C1O)C2O)C(O)C7O)C(C)(CO)C6CCC5(C)C3(C)CC4O (stereo not given) | inactive
18 | COc1cccc(C2c3c(ncn(-c4cccc(Br)c4)c3=N)Oc3ccc4ccccc4c32)c1 (stereo not given) | inactive
19 | Cc1csc(CNc2ncnc3ccc(-c4ccc5c(c4)OCCO5)cc23)c1 | inactive
20 | COc1ccc(-c2nnc3n2N=C(c2cc(OC)ccc2OC)CS3)c(OC)c1 | inactive

Row | Compound | Potency
21 | Cc1nc(NC2CCCCC2)c2nc(-c3ccccc3)n(C(C)CN(C)C)c2n1 (stereo not given) | inactive
22 | COc1cc(-c2nc(Nc3ccc(F)c(F)c3)c3ccccc3n2)c(F)cn1 | inactive
23 | Cc1cccc(C)c1SC1=NS(=O)(=O)c2ccccc21 | inactive
24 | CCOc1ccc(CCNC(=O)C2=C(C)OCCO2)cc1OCC | inactive
25 | COc1cc(O)c(C(CC(=O)N2CCC[C@H](C)C2)c2ccc3c(c2)OCO3)c(OC)c1 (stereo not given in full) | inactive
26 | Cc1ccccc1-c1ccc(=O)n(CC(=O)NCCc2ccccc2)n1 | inactive
27 | c1cncc(CNc2ncnc3ccc(-c4ccc5c(c4)OCO5)cc23)c1 | inactive
28 | Cc1ccc(S(=O)(=O)Nc2cnccc2C(=O)Nc2nc(-c3cccc(Cl)c3)cs2)cc1 | inactive
29 | COc1cccc(C2C(C#N)=C(NC(=O)CCc3ccccc3)Oc3ccc4ccccc4c32)c1 (stereo not given) | inactive
30 | CC(C)c1nc(Nc2nc3ccccc3o2)nc2c1CCCC2 | inactive
31 | Cc1nc(Nc2ccccc2)c2nc(-c3ccccc3)n(CCCN3CCCCC3C)c2n1 (stereo not given) | inactive
32 | O=C(Nc1ccccc1)Nc1ccccc1 | inactive
33 | Cn1nnnc1Sc1ncnc2scc(-c3ccccc3S(C)(=O)=O)c12 | inactive
34 | COC(=O)C1=CO[C@@H](O[C@@H]2O[C@H](CO)[C@@H](O)[C@H](O)[C@H]2O)[C@H]2[C@@H]1CC(OC)O[C@@H]2C (stereo not given in full) | inactive
35 | COc1ccccc1S(=O)(=O)Nc1cnccc1C(=O)Nc1nc(-c2ccccc2)cs1 | inactive
36 | CSc1cnc(-c2ccccc2C(C)C)nc1NCc1ccc(-c2cccnc2)cc1 | inactive
37 | Cc1ccc(S(=O)(=O)n2cc(C(=O)Nc3ccc(-c4ccccc4)cc3)c3ccccc32)cc1 | inactive
38 | FC(F)(F)c1ccccc1-c1nc(NCc2ccc(C3CCCCC3)cc2)c2ccccc2n1 | inactive
39 | C=C[C@H]1CN2CC[C@H]1C[C@@H]2C(O)c1ccnc2ccc(OC)cc12 (stereo not given in full) | inactive
40 | Cc1cc(C)nc(NC(=S)N2CCN(c3cccc(Cl)c3Cl)CC2)c1 | inactive
